Test: inhibitors of Cryptococcus chitosan production, flow cytometry, Cibacron Brilliant Red staining (AID 1347148);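 also: compound exposure lasted three days at 37 degrees C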
Conditions: Cryptococcus neoformans chitosan, hits give low values; at 10 µM unless noted; call rule not given here

Fold fluorescence, inactive:
COC(C)(C)CCC[C@H](C)C/C=C/C(C)=C/C(=O)O 5.1
CN(CCc1ccc(Cl)c(Cl)c1)C[C@H](O)COc1ccc(NS(C)(=O)=O)cc1 3.81 [at 111.8 µM]
CCCCCCCCCCCCCCCCCCOC[C@@H](COP(=O)([O-])OCC[N+](C)(C)C)OC 5.31
CCCCCCCCCCCCCCCCOC[C@@H](COP(=O)([O-])OCC[N+](C)(C)C)OC(=O)NC 5.1
C=C1CC[C@@H](O)C/C1=C/C=C1\CCC[C@]2(C)[C@@H]1CC[C@H]2[C@@H](C)CCCC(C)(C)O 5.68
C[C@H]1CNCCN1S(=O)(=O)c1cccc2cnccc12 3.94 [at 171.6 µM]
C[C@@H](COc1ccccc1)N(CCCl)Cc1ccccc1 6.47 [at 164.6 µM]
O=C(O)CCC/C=C\C[C@H]1[C@H](/C=C/[C@H](O)COc2cccc(C(F)(F)F)c2)[C@@H](O)C[C@H]1O 4.62
C=CC[C@H]1/C=C(\C)C[C@@H](C)C[C@@H](OC)[C@@H]2O[C@](O)(C(=O)C(=O)N3CCCC[C@@H]3C(=O)O[C@@H](/C(C)=C/[C@H]3CC[C@H](O)[C@@H](OC)C3)[C@@H](C)[C@H](O)CC1=O)[C@@H](C)C[C@H]2OC 13.5 [at 62.2 µM]
O=C(O)c1ccc(-c2c3nc(c(-c4ccc(C(=O)O)cc4)c4ccc([n-]4)c(-c4ccc(C(=O)O)cc4)c4nc(c(-c5ccc(C(=O)O)cc5)c5ccc2[n-]5)C=C4)C=C3)cc1.[Mn+3] 4.93 [at 57 µM]
C=C1CC[C@@H](O)C/C1=C/C=C1\CCC[C@]2(C)[C@@H]1CC[C@H]2[C@@H](C)CC[C@H](O)C(C)(C)O 6.63
CCCCC/C=C\C/C=C\C/C=C\C/C=C\CCCC(=O)O[C@@H](COCCCCCCCCCCCCCCCC)COP(=O)([O-])OCC[N+](C)(C)C 5.54
CC(/C=C/C(=O)NO)=C\[C@H](C)C(=O)c1ccc(N(C)C)cc1 17.7 [at 165.4 µM]
COc1c(O)c2c(=O)cc(OC)c3c4c(OC)cc(=O)c5c(O)c(OC)c(C[C@H](C)OC(=O)c6ccccc6)c(c(c1C[C@H](C)OC(=O)Oc1ccc(O)cc1)c23)c54 6.48 [at 6.3 µM]
CCCCC[C@@H](O)/C=C/[C@H]1[C@@H]2C/C(=C/CCCC(=O)O)O[C@@H]2C[C@@H]1O 4.1
C/C=C/C/C=C/CCC(=O)[C@@H]1O[C@@H]1C(N)=O 8.37 [at 223.9 µM]
CCCCC[C@@H](O)/C=C/[C@H]1[C@H](CCCCCCC(=O)O)[C@H](O)C[C@@H]1O 3.58
O=C(O)CCC/C=C\C[C@H]1[C@H](/C=C/[C@H](O)COc2cccc(Cl)c2)[C@@H](O)C[C@H]1O 4.34

From PubChem BioAssay
